In PubChem BioAssay AID2314 (National Center for Advancing Translational Sciences (NCATS), 2010):
Among all 300,000 compounds or so, about 37,000 (12%) were called active. This excerpt belongs to a sample that is enriched for actives. A number with no mark means an inactive call. Cut-off read from the data, not from the text of the source: active = max response mostly above about 13% (no sharp cut-off); inactive = mostly below about 14%.

Experiment: Cycloheximide Counterscreen for Small Molecule Inhibitors of Shiga Toxin; note: read at 38.3 µM for the half of the compounds with a filed dose; 0% is about no effect
Conditions: cell reporter, cycloheximide protein synthesis inhibition counterscreen; stronger effect = higher value
Molecule `CCCNC(=O)CCc1c(C)nc2c(c(C)nn2-c2ccccc2)c1C` has a max response of -1.68%.
`CCOC(=O)C1CCN(c2ncnc3c2c(-c2ccccc2)cn3-c2ccc(C)cc2)CC1` gave a max response of 1.88%.
Work on `COC(=O)C(C)n1cnc2c(nnn2-c2cccc(Cl)c2)c1=O` (stereo unspecified) yielded a max response of -1.58%.
`CN(CCc1ccccn1)C1CCCN(S(=O)(=O)c2ccccc2Cl)C1` (stereo unspecified) showed a max response of -3.81%.
`COC(=O)Nc1ccc(S(=O)(=O)Nc2cc(OC)nc(OC)n2)cc1` gave a max response of 8.38%.
`CC(C)(C)[C@H]1C=C(C(=O)NCc2ccccc2)O[C@@H](OCc2ccc(CO)cc2)C1` showed a max response of -1.33%.
For `COc1ccc2nc(NC(=O)[C@@H]3CCCN3C(=O)c3cccs3)sc2c1`, the max response was 15.2% (active).
For `NC(=O)C1=C[C@H](c2csc3ccccc23)C[C@H](OCc2ccc(CO)cc2)O1`, the max response was 20.4% (active).
Molecule `CCOC(=O)c1cc(=O)c2ccc(OCc3ccccc3)cc2o1` has a max response of -0.548%.
For `CCc1cc(=O)oc2c(C)c(OCC(=O)N3CC[C@@]4(O)CCCC[C@H]4C3)ccc12`, the max response was -0.987%.
For `Cc1nc2ccccc2nc(C)c1=NOCc1ccc(Cl)cc1Cl`, the max response was 39.1% (active).
For `CCN(CC)S(=O)(=O)c1ccc(N(C)Cc2cccc(OC)c2OC)nc1`, the max response was 10.4%.
With `CCOC(=O)c1cc2ccccc2n1CC(=O)c1ccccc1` the max response was 1.26%.
`Cc1cccc(Cn2cnc3c(N)c(C)c(C)cc32)c1` showed a max response of -6.87%.
Work on `Oc1ccc(Cl)cc1/C=N/c1nc2ccccc2[nH]1` yielded a max response of 23.3%.
`CC1(C)CC(=O)C2=C(C1)Nc1cc(C(=O)c3ccccc3)ccc1NC2c1ccccn1` (stereo unspecified) gave a max response of 5.93%.
For `O=C(N/N=C/c1cc2c(cc1Br)OCO2)C1COc2ccccc2O1` (stereo unspecified), the max response was 52.6% (active).
With `O=C(NCc1ccco1)/C(=C/c1cccc([N+](=O)[O-])c1)NC(=O)c1ccco1` the max response was 1.87%.
In the case of `C/C(=N\NC(=O)OC(C)(C)C)c1ccc[nH]1`, the max response is reported as 42.4% (active).
Molecule `O=C(CCC(=O)NNc1nc2ccccc2c2nc(-c3ccccc3)nn12)NCCCN1CCCC1=O` has a max response of 10.3%.
For `COc1ccc(CCNC2=C(Cl)C(=O)N(Cc3ccccc3)C2=O)cc1OC`, the max response was 5.5%.
In the case of `O=C(CN1C(=O)S/C(=C\c2ccccc2F)C1=O)NCCCn1ccnc1`, the max response is reported as -0.628%.
For `O=C(Cn1cc(C(=O)c2cccs2)c2ccccc21)NCc1cccs1`, the max response was 39% (active).
`CN(C(=O)CN1C(=O)CCSc2ccc(S(=O)(=O)N3CCCC3)cc21)c1ccccc1` showed a max response of 1.23%.
`O=C(O)/C=C\C(=O)Nc1ccc(OCc2ccccc2)cc1` showed a max response of 21.5%.
In the case of `CCOc1ccc(C(CC(=O)O)NC(=O)Cc2ccccc2)cc1OC` (stereo unspecified), the max response is reported as -1.44%.
In the case of `CCc1ccc(OCC(=O)OC(C)C(=O)NC2CC2)cc1` (stereo unspecified), the max response is reported as -3.17%.
Work on `C=CCn1c(SCC(=O)Nc2nc3ccccc3s2)nnc1-c1ccccc1O` yielded a max response of 6.55%.
Molecule `CC(Cc1cccs1)NCc1ccc(Cl)cc1` (stereo unspecified) has a max response of 8.85%.
For `Cc1ccc(CSc2nc(-c3ccccc3)c(C#N)c(=O)[nH]2)cc1`, the max response was -11.1%.
For `CC(=O)c1cccc(NC(=O)c2cc(C)nn2-c2ccccc2)c1`, the max response was 12.3% (active).
Work on `c1ccc2cc3c(NCCN4CCOCC4)ccnc3cc2c1` yielded a max response of -2.42%.
Work on `Cc1cc(C(=O)NNS(=O)(=O)c2ccccc2C(F)(F)F)nn1C(C)(C)C` yielded a max response of 7.74%.
With `c1ccc(-c2cn3cccnc3n2)cc1` the max response was 15.7% (active).
Molecule `CCNC(=O)Nc1ccc(S(=O)(=O)Nc2cnc(C)nc2C)cc1` has a max response of -7.45%.
In the case of `COc1ccccc1OCC(=O)Nc1c2c(nn1-c1ccc(F)cc1)CS(=O)(=O)C2`, the max response is reported as -3.21%.
For `CCOC(=O)C1(Cc2cccc(OC)c2)CCN(Cc2csc(C(C)=O)c2)CC1`, the max response was -2.31%.
With `CCN1/C(=C/C(=S)Nc2ccccc2)Sc2ccccc21` the max response was 44.5% (active).
With `CCC(C)(C)c1ccc(Oc2ccc(NC(=O)COC(=O)C3=COCCO3)cc2)cc1` the max response was 5.65%.
`CCn1cc(C(=O)NCC(=O)NC(C)(C)CO)c(=O)c2cc3c(cc21)OCO3` showed a max response of 1.3%.
`O=S1(=O)CCO[C@H]2Cc3ccccc3[C@H]2N1Cc1ccccc1` showed a max response of -1.34%.
`CCCCC(c1nnnn1CS(=O)(=O)c1ccc(C)cc1)N1CCC(C(N)=O)CC1` (stereo unspecified) gave a max response of -6.32%.
For `CCc1nc2ccc(C(=O)N3CCN(c4cccc(Cl)c4)CC3)cc2nc1CC`, the max response was -0.581%.
For `Cc1c(C(N)=O)sc2ncn(CCOc3ccccc3)c(=O)c12`, the max response was 17.6% (active).
With `O=C(Nc1cccc(-n2cnnn2)c1)c1cccnc1` the max response was -4.68%.
`Cc1ccc(C)c(OCCC(=O)OCC(=O)N2CCN(c3ccccc3)CC2)c1` showed a max response of -1.98%.
For `CCC1CCc2c(sc(NC(C)=O)c2C#N)C1` (stereo unspecified), the max response was 14.2% (active).
`CC1CN(C(=O)CN2C(=O)NC(C)(c3ccccc3)C2=O)CC(C)O1` (stereo unspecified) gave a max response of -0.354%.
`COC(=O)CC1=NN(c2ccccc2)C(=O)C1` gave a max response of -2%.
Molecule `Cc1c(Cl)c([N+](=O)[O-])nn1CCCC(=O)NC(C)c1ccccc1` (stereo unspecified) has a max response of 0.248%.
In the case of `CC(=O)Nc1cccc(C(=O)Nc2nc(C)cs2)c1`, the max response is reported as 27.2% (active).
With `COC(=O)Cc1ccc(NC(=S)NCc2ccco2)cc1` the max response was 10.2%.
With `CCC(=O)Nc1ccc(C(=O)NNC(=O)c2ccc(Cl)cc2)cc1` the max response was -0.754%.
With `O=C(CN1CCN(S(=O)(=O)/C=C/c2ccccc2)CC1)Nc1ccc(N2CCOCC2)cc1` the max response was -1.05%.
For `CC1CCCN(c2ccc(C(=O)NCCc3ccccc3)cn2)C1` (stereo unspecified), the max response was 66.7% (active).
For `NC(=O)Nc1ccccc1C(=O)NCCc1ccccc1`, the max response was 63.4% (active).
Molecule `CCOC(=O)N1CCN(Cc2nc(N)nc(Nc3ccc(C)cc3)n2)CC1` has a max response of 5.78%.
In the case of `CCN(CC)CCn1cnc2c1c(=O)[nH]c(=O)n2Cc1ccccc1`, the max response is reported as -9.18%.
Molecule `C=CCNC(=S)N1CCN(CCN=Cc2c(C)[nH]n(-c3ccc([N+](=O)[O-])cc3)c2=O)CC1` has a max response of -1.17%.
Molecule `O=C(N/N=C/c1ccc(O)cc1)/C(=C/c1ccc([N+](=O)[O-])cc1)NC(=O)c1ccccc1` has a max response of 5.92%.
Molecule `Cc1ccccc1N(C(=O)CNC(=O)c1cccs1)C(C(=O)NC1CCCC1)c1ccncc1` (stereo unspecified) has a max response of -8.35%.
